Rows were chosen to be rich in hits. Some 3.4% of all compounds tested hit in one or more screens of this group.
MEKK2 mut-MEK5 – signal of MEK5 binding to mutant human MEKK2 PB1 domain | percent response, % at 10 µM | 0.35% of 290,000 active | bead flow cytometry, Alexa488-MEK5 binding to MEKK2 mutant | AID 1530; in the data active = percent response above about 24%, passing the limit was not always enough
ANO1 block – mouse TMEM16A channel inhibition, primary screen. HEK293 TMEM16A/YFP iodide influx fluorescence, ionomycin. normalized B-score (activity score, 25-100; higher = stronger inhibition) at 10 µM. 1.2% of 310,000 active. AID 588511;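 active = ratio plate-corrected score three or more library SD toward inhibition, starting fluorescence score within five deviations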;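 also: score derived from kinetic fluorescence span divided by baseline fluorescence per well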
TMEM16A act – activates or potentiates the mouse TMEM16A chloride channel | HEK293 TMEM16A/YFP-H148Q/I152L, iodide quench fluorescence; hits give low values | AID 623877 | Q8BHY3 | 0.3% of 340,000 active | B-score at 10 µM;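 active = fluorescence-ratio B-score plate-corrected deviation score at least 3 library SD below zero, with starting fluorescence score within 5 deviations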;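 also: channel opened by trigger with iodide after compound preincubation; score built on the fluorescence ratio of max minus min over baseline; more negative score means more quench and so TMEM16A activation or potentiation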
MEKK3 PB1 HTS – MEKK3-MEK5 PB1 interaction, increase or decrease; bead-based flow cytometry, Alexa488-MEK5 binding to MEKK3; actives lie on both sides; 0 = blocked by unlabeled MEK5, 100 = vehicle; AID 1529; binding response (% of control), % at 10 µM; 1.4% of 290,000 active; Q99759;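 active = binding response more than 3 SD above or below the average of its plate-row segment, actives on both sides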;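 also: Alexa488 bead fluorescence after subtracting the streptavidin-only scavenger bead signal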
Target sequence (Q99759 whole entry, looked up): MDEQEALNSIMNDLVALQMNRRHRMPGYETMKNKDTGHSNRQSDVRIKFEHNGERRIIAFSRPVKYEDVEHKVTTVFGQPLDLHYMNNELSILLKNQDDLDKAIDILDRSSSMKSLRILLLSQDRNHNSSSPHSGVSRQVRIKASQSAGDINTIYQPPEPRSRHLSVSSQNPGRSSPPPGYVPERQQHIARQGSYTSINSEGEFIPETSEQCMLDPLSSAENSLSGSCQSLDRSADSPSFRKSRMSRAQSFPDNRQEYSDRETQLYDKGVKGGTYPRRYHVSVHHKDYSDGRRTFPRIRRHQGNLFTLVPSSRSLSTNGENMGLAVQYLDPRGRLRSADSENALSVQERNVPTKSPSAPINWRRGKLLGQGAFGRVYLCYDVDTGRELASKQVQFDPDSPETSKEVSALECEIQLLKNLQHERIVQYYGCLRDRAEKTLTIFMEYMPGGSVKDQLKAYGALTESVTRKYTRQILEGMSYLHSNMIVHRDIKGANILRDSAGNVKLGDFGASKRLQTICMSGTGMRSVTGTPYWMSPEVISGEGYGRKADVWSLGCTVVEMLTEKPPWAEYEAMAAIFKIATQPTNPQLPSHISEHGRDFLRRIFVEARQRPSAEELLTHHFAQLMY
NTR1 ag – agonists of human neurotensin receptor NTR1; P30989; NTR1-U2OS beta-arrestin-GFP spot imaging, agonist mode; activation, % at 20 µM; 0.17% of 330,000 active;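 active = activation at or above 40% of the spot to cytoplasm intensity ratio, with at least 20 cells analyzed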
MEKK2 WT-MEK5 – raises or lowers MEK5 binding to wildtype human MEKK2 PB1 domain; bead flow cytometry, Alexa488-MEK5 binding to MEKK2 WT; actives lie on both sides; binding response (% of control), % at 10 µM; 1.1% of 290,000 active; Q9Y2U5; in the data active = binding response below about 67% or above about 130%
MEKK2wt confirm – raises or lowers MEK5 binding to wildtype human MEKK2, retest | shares compounds with MEKK3 PB1 HTS | bead flow cytometry, Alexa488-MEK5 binding to MEKK2 WT; actives lie on both sides | binding response (% of control), % at 10 µM | 2.4% of 5,900 active; in the data active = binding response below about 16% or above about 210%; inactive = in between
MEKK2mut confirm – signal of MEK5 binding to mutant human MEKK2, retest; shares compounds with MEKK3 PB1 HTS; bead flow cytometry, Alexa488-MEK5 binding to MEKK2 mutant; percent response, % at 10 µM; 2% of 5,900 active; in the data active = percent response mostly above about 71%, no sharp cut-off; inactive = mostly below about 38%;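 also: higher means compound restores mutant binding toward wildtype level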
MEKK3-MEK5 inh – MEKK3-MEK5 PB1 inhibition, single concentration confirmation; shares compounds with MEKK3 PB1 HTS; bead flow cytometry, Alexa488-MEK5 binding to MEKK3; hits give low values; binding response (% of control), % at 10 µM; 1.8% of 5,900 active; AID 1894;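 active = binding response below 72% of control, or above a set upper limit, though filed actives all read lower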;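 also: lower values mean stronger disruption of MEK5 binding to MEKK3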
Large screens that a line does not name were inactive (follow-up assays come after a bar, where shown); [ ] = another dose, or the depositor's remark.

Cc1nnc2c(NCCc3ccccc3)nc3ccccc3n12	none
CCOc1ccc(NC(=O)c2ccc(OC)cc2)cc1	MEKK3 PB1 HTS 126.0 | MEKK2wt confirm inactive | MEKK2mut confirm inactive | MEKK3-MEK5 inh inactive
COc1cccc2sc(N(CCCN(C)C)C(=O)c3sc4ccccc4c3Cl)nc12	MEKK2 mut-MEK5 63, MEKK2 WT-MEK5 211 | MEKK2wt confirm inactive | MEKK2mut confirm inactive | MEKK3-MEK5 inh inactive
CCC(C)(C)n1nnnc1C(c1cccnc1)N1CCN(c2cccc(C(F)(F)F)c2)CC1 (stereo unspecified)	MEKK3 PB1 HTS 123 | MEKK2wt confirm inactive | MEKK2mut confirm inactive | MEKK3-MEK5 inh inactive
Cc1nc2ccc(Br)cc2c(=O)n1Cc1cccs1	none (no result: MEKK2 mut-MEK5, MEKK3 PB1 HTS, MEKK2 WT-MEK5)
O=S(=O)(NC(=S)NC1CCCCC1)c1ccccc1	MEKK3 PB1 HTS 4.0[inhibitor], MEKK2 WT-MEK5 6.0[inhibitor] | MEKK2wt confirm inactive | MEKK2mut confirm inactive | MEKK3-MEK5 inh inactive
COc1cccc(OC)c1-c1nn2c(-c3cc(-c4ccccc4)n[nH]3)nnc2s1	MEKK3 PB1 HTS 78.0[inhibitor] | MEKK2wt confirm inactive | MEKK2mut confirm inactive | MEKK3-MEK5 inh 48.0
CCC[C@@H]1CCCO[C@@](C(=O)NCCN2CCOCC2)(C(F)(F)F)C1	none
COc1ccc(N(C(=O)Cc2cccs2)C(C(=O)NC2CCCC2)c2ccncc2)cc1OC (stereo unspecified)	none
COc1cccc(C(=O)Nc2cc(NC(=O)c3cccs3)ccc2C)c1OC	MEKK2 mut-MEK5 24 | MEKK2wt confirm inactive | MEKK2mut confirm inactive | MEKK3-MEK5 inh inactive
c1csc(-c2cn3ccc4ccccc4c3n2)c1	MEKK3 PB1 HTS 6.0[inhibitor], MEKK2 WT-MEK5 7.0[inhibitor] | MEKK2wt confirm inactive | MEKK2mut confirm inactive | MEKK3-MEK5 inh inactive
COC(=O)CC/C(O)=C1/C(=N)CC(C)(C)CC1=O	none
CN(C(=O)CSc1ncnc2sc3c(c12)CCCC3)C1CCS(=O)(=O)C1 (stereo unspecified)	none (no result: MEKK2 mut-MEK5, ANO1 block, MEKK3 PB1 HTS, MEKK2 WT-MEK5)
CCc1ccc(C(C(=O)NCCOC)N(C(=O)Cn2nnc3ccccc32)c2cccnc2)cc1 (stereo unspecified)	MEKK3 PB1 HTS 2.0[inhibitor], MEKK2 WT-MEK5 2.0[inhibitor] | MEKK2wt confirm inactive | MEKK2mut confirm inactive | MEKK3-MEK5 inh inactive
Cc1cccc(N2CCN(C(=O)Cc3cn(C)c4ccccc34)CC2)c1C	MEKK3 PB1 HTS 130.0 | MEKK2wt confirm inactive | MEKK2mut confirm inactive | MEKK3-MEK5 inh inactive
COc1ccccc1C(CC(N)=O)c1ccco1 (stereo unspecified)	none
COc1cc(NC(=O)Cc2nn(C)c(=O)c3ccccc23)cc(OC)c1	none
CCOC(=O)C1=C(C)N=c2s/c(=C/c3cccc([N+](=O)[O-])c3O)c(=O)n2C1c1cc(OC)c(OC)c(OC)c1 (stereo unspecified)	none
CCCCSc1nnc2[nH]c(=O)cc(N)n12	none
Cc1ccc(NC(=S)N2CCN(S(=O)(=O)c3c(F)cccc3F)CC2)cc1C	none
CCn1c(C)[n+](Cc2ccccc2)c2ccc(Cl)cc21	MEKK3 PB1 HTS 3.0[inhibitor], MEKK2 WT-MEK5 5.0[inhibitor] | MEKK2wt confirm inactive | MEKK2mut confirm inactive | MEKK3-MEK5 inh inactive
CC(C)(C)c1cnnn1-c1ccc(NC(=O)c2ccc(Br)o2)cc1	MEKK3 PB1 HTS 1.0[inhibitor], MEKK2 WT-MEK5 0.0[inhibitor] | MEKK2wt confirm inactive | MEKK2mut confirm inactive | MEKK3-MEK5 inh inactive
O=C(c1ccc2ccccc2c1)c1c[nH]cc1-c1ccccc1	MEKK3 PB1 HTS 129.0 | MEKK2wt confirm inactive | MEKK2mut confirm inactive | MEKK3-MEK5 inh inactive

Screening data (PubChem BioAssay)
